RGS4 inhibitor: blocks human RGS4-accelerated GTP hydrolysis; P49798; actives 0.039% (n = 390,000); Potency, µM (doses to about 114 µM), for the others: top-dose activity change, negative = inhibition, usual class: inhibitors; AID 504845; Transcreener GDP fluorescence polarization, RGS4-accelerated GTP hydrolysis; note: potency is the fitted concentration of half-maximal effect; % is set by controls: 0 for no effect and ±100 for the full control effect; nearly all actives have a fitted effect of over 75% in size
Target sequence (P49798 whole entry, looked up): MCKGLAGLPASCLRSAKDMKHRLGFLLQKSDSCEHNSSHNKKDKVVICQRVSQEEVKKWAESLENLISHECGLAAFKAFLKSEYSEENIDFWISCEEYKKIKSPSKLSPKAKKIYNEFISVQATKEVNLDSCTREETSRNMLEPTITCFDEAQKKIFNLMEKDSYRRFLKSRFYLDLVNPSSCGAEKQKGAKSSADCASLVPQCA
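MLSMR compounds (23 nl, pin-transferred) preincubated 10 min at room temperature with a 500nM (2x) first reagent, then RGS4 at 900nM (2x) plus Transcreener GDP mix added; fluorescence polarization (620/688 nm) read before and after 90 min at 30 °C.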
p53 reactivator: restores transcriptional activity of mutant p53. H1299 p53-A138V BP100-luciferase reporter, luminescence, 24 h. Potency, µM (titrated, usually from 92.2 µM), for the others: at the highest dose activity change, positive = activation, actives largely listed as activators. actives 0.063% (n = 320,000). AID 504706; note: potency is the fitted concentration of half-maximal effect; % of control where 0% means no effect; nearly all actives have a fitted effect of over 45% in size
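p53-null H1299 cells stably carrying temperature-sensitive p53-A138V and a BP100-luciferase reporter were pinned with compounds (4-point, 1:5 series) and held 24 hrs at 37 deg C. Luminescence was read 10 min after detection reagent.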
LDHA inh: inhibitors of human lactate dehydrogenase A. P00338. purified LDHA, NADH/diaphorase-resazurin fluorescence; active compounds read low. activity change, % (values are at about 110 or 230 µM). actives 0.15% (n = 480,000); in the data active = activity change below about -30%; inconclusive = mostly about -25% to -30%;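 note: plate controls were DMSO wells for no effect and wells without enzyme for full effect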
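Human LDH5 (2 nM) was incubated with 0.06 mM NADH and 0.2 mM pyruvate for 5 min at room temperature in Tris pH 7.4. Remaining NADH was coupled through diaphorase/resazurin, and resorufin fluorescence was read at 0 and 20 min.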
PTHR1 ag: activates the human parathyroid hormone receptor PTHR1. HEK293 GP2 PTHR1 cells, GloSensor cAMP luminescence, 1 h. Potency, µM (doses to about 115 µM), for inactives: at the top dose activation, usual class: activators. AID 743266. actives 0.075% (n = 410,000); note: potency is the fitted concentration of half-maximal effect; nearly all actives have a fitted effect of over 55% in size
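HEK-293-derived GP2 cells expressing PTHR1 and a GloSensor cAMP reporter, 3,000/well, plated overnight, given luciferin plus IBMX (each 0.5 mM as added) for 1 h at 37 °C, then compound for 1 h at 37 °C. Luminescence was read after 15 min at room temperature.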
BRCA1 expr act: activators of BRCA1 expression; MCF7-BRCA1-FFLuc reporter, luminescence, 48 h; response scale: scaled: vehicle 0%, 10 µM genistein 100%; Potency, µM (titrated, usually from 46.1 µM), without a hit: at the highest dose activation, usual class: activators; actives 1.1% (n = 380,000); note: potency is the fitted concentration of half-maximal effect; nearly all actives have a fitted effect of over 80% in size
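First, MCF7-BRCA1-FFLuc cells (2000/well) attach for 2 h; next, compounds are pin-added and incubated 48 h at 37 °C; finally, luciferase reagent is added and luminescence read after 15 min.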
Numbers without * were called inactive; i = inactive; ? = inconclusive; / = no result shown; [ ] = dose if it differs, or a comment. This is a sample that favours compounds with a hit; in the whole collection about 1.1% have one here. Unless noted, calls come from the whole dose curve; as a rule, active = well fitted curve in the direction sought with a large enough effect; inconclusive = small, poorly fitted or top-dose-only effect, or another doubt; inactive = no such curve, though single readings can be large; an effect the other way counts as inactive or inconclusive.

SMILES | RGS4 inhibitor | p53 reactivator | LDHA inh | PTHR1 ag | BRCA1 expr act
O=C(N/N=C/c1cccs1)c1cnccn1 | 8.3% | ? | -2.9 | i | 29.8%
CC(C[N+](C)(C)C)OC(=O)C1(c2ccccc2)CCCC1 (configuration not stated) | -15.0% | -3.7% | -30.5* | -24.2% | -4.3%
CCNC(=S)N/N=C/c1cccc(C)c1 | 2.5% | 28.5% | 8.5 | i | 10µM*
CCCCc1c(O)c2ccccc2n(CCCC)c1=O | 2.0% | 1.9% | -3.2 | i | -9.5%
CCSc1ccc(-c2ccc(C)cc2)nn1 | 18.6% | 22.0% | -4.5 | -5.0% | 2.51µM*
O=C(CSc1ccccc1)Nc1nccs1 | 0.8% | 24.0% | -2.4 | -2.1% | 19.8%
Cc1c(C2=CCN(S(=O)(=O)c3ccc(CC(C)C)cc3)CC2)c2ccccc2n1CC(=O)N1CCCC1 | 1.9% | / | 4.3 | 44.7µM* | /
O=C(c1cccc([N+](=O)[O-])c1)n1nc(-c2ccccc2)nc1NCc1ccccc1 | 3.6% | 26.5% | -6.4 | i | 10µM*
CCOC(=O)c1ccc(N/C=C/C(=O)c2ccco2)cc1 | -19.7% | 16.9% | 3.0 | i | ?
COCCn1c(-n2nc(C)cc2C)nc2c1c(=O)n(Cc1ccccc1)c(=O)n2C | / | / | 0.0 | / | /
CC(=O)Nc1ccc(C(=O)OCc2ccccc2Br)cc1 | -9.8% | 1.4% | -4.7 | -13.2% | 62.4%
C=CCc1cccc2cc(-c3nc4ccc(C)cc4[nH]3)c(=O)oc12 | 23.9% | / | -7.7 | i | 2µM*
CCOc1ccc(-c2ccc(SCC(=O)N3CCN(c4ccccc4)CC3)nn2)cc1 | / | 6.6% | / | / | /
CCOC(=O)/C(C#N)=C(C)/C=C1\Sc2ccccc2N1CC | -7.6% | 7.6% | 1.2 | i | 3.16µM*
OC1CCN(Cc2nc(-c3ccc(Cl)cc3)no2)CC1 | / | / | -2.3 | / | /
CC(/C=C/c1ccc(O)cc1)=N/O | 3.2% | ? | -0.1 | i | 12.6µM*
Cc1ccc(Nc2nc(CSc3nnc(-c4ccccc4)n3C)cs2)cc1 | -20.2% | ? | -5.3 | -33.5% | 3.55µM*
Fc1cccc(/C=N/Nc2nc3ccccc3[nH]2)c1 | -14.2% | -3.8% | -1.1 | i | 4.47µM*
COc1ccc(C)cc1NC(=O)Nc1ccc(C(=O)N2CCCC2)cc1 | 13.1% | 24.4% | -0.2 | -37.0% | 7.94µM*
COC(=O)c1cc(C(=O)c2cc(F)ccc2O)cc(C(=O)OC)c1O | / | / | 19.3 | / | /
O=C(CSc1nc2ccccc2o1)Nc1ccc(N2CCOCC2)c(Cl)c1 | 34.7% | ? | -1.5 | -30.4% | 6.31µM*
S=C1c2ccccc2CN1c1ccccc1 | -3.9% | ? | -3.9 | i | 86.2%
COc1cc(NC(=O)c2cc3ccccc3o2)ccc1NC(=O)c1ccccc1Cl | / | / | -12.3 | / | /
c1ccc(Nc2nc(-c3ccccn3)cs2)cc1 | -4.9% | / | 3.7 | -15.7% | ?
CCn1c(SCc2ccc(F)cc2Cl)nnc1-c1cnccn1 | / | / | 1.6 | / | /
SMILES | RGS4 inhibitor | p53 reactivator | LDHA inh | PTHR1 ag | BRCA1 expr act
Fc1cccc(/C=N/Nc2ccccn2)c1 | 10.6% | 3.5% | -3.9 | -39.6% | 7.94µM*
Cc1ccn2c(Cc3ccccc3)c(-c3ccccc3)nc2c1 | / | / | 1.2 | -4.2% | 12.6µM*
CCc1ccc(-c2ccc(SCC(=O)NCC3CCCO3)nn2)cc1 (configuration not stated) | 17.8% | -3.2% | -6.7 | -28.5% | 2.51µM*
Fc1ccccc1COc1ccc(C(=S)N2CCCC2)cc1 | 17.8% | / | -7.2 | -21.5% | 11.2µM*
CCc1cccc(C)c1NS(=O)(=O)c1cccc(C(F)(F)F)c1 | / | / | -15.1 | / | /
CCCOc1ccc(/C(O)=C2\C(=O)C(=O)NC2c2ccc(C(C)(C)C)cc2)cc1 (configuration not stated) | / | / | 13.7 | / | /
CCc1ccc(C(C)NC(=O)CN(C)Cc2ccc(C)o2)cc1 (configuration not stated) | / | / | 19.3 | / | /
NC(=O)c1sc2nc3c(cc2c1N)CCC3 | 6.8% | -1.2% | -0.1 | i | 8.91µM*
Cc1ccc(/C(N)=N/OC(=O)CSc2ccccc2)cc1 | -9.8% | 6.4% | -1.4 | -12.8% | 7.94µM*
Cc1ccc(NC(=O)c2ccc3c(c2)nnn3C)cc1 | 9.7% | 10.5% | 0.7 | i | 7.08µM*
CCn1nc(C(=O)OCC(=O)Nc2nc(-c3ccc(OC)cc3)cs2)c2ccccc2c1=O | -16.0%[11.4 µM] | ? | -8.5 | -19.1% | 6.31µM*
COc1ccccc1CNS(=O)(=O)c1ccc2[nH]cc(C(=O)O)c(=O)c2c1 | 16.5% | 0.5% | -56.3* | 9.7%[57.5 µM] | -22.5%
COc1ccc2oc(-c3ccco3)cc(=O)c2c1 | 1.1%[11.4 µM] | 14.6% | -3.2 | -14.8% | 6.31µM*
CC(=O)NCc1ccc(C(=O)CCl)o1 | / | / | -0.9 | / | /
C1CCC(NC(=NC2C3CC4CC(C3)CC2C4)N2CCOCC2)CC1 (configuration not stated) | 0.336µM* | / | / | / | /
CCCCNc1ccc2c(c1)C1CC2CCN1C(=O)OCc1ccccc1 (configuration not stated) | 12.3% | / | 1.9 | -3.0% | 8.91µM*
COc1ccc(S(=O)(=O)Nc2c(N3CCCC3)c3ccccc3oc2=O)cc1Cl | / | / | -8.5 | / | /
Clc1ccc(CSc2snnc2-c2ccccc2)c(Cl)c1 | 55.4% | 39.8µM* | -3.8 | -21.1% | 64.8%
Cc1nnc(SCc2ccc3c(c2)OCO3)s1 | -10.5% | ? | -9.5 | -69.4%[57.5 µM] | 8.91µM*
COc1cc(NC(=O)N2CC3CCCN3c3ccccc32)cc(OC)c1OC (configuration not stated) | / | / | 9.8 | / | /
COc1cccc2cc(C(=O)Nc3ccccc3Oc3ccccc3)c(=O)oc12 | / | / | -19.2 | / | /
S=c1nc(-c2ccc(Cl)cc2)[nH][nH]1 | ? | 1.1% | -18.4 | -9.1% | 14.2%
COC(=O)c1ccc(Cn2nnc3sc4c(c3c2=O)CCCC4)cc1 | 12.3% | / | -6.7 | i | /
COc1ccccc1-c1ccc(NC2CCCCC2)nn1 | 13.0% | ? | 0.3 | -25.7%[57.5 µM] | 7.08µM*
CCOc1cc(/C=N/O)ccc1OCc1ccc([N+](=O)[O-])cc1 | ? | 3.4% | -8.1 | -3.9% | 8.5%
C[C@H]1CN([C@@H](C)CO)C(=O)c2cc(Br)cnc2O[C@@H]1CN(C)C(=O)CN(C)C | / | / | -37.1* | -20.0% | 0.2%
CCc1ccc(CN2CCN(C(=O)c3ccco3)CC2)cc1 | 4.7% | 6.5% | ? | i | 12.7%
CCCC1N=C2c3ccccc3N=C(SCC(=O)Nc3ccc(OC)c(Cl)c3)N2C1=O (configuration not stated) | / | / | -0.7 | / | /
Cc1cccc(C)c1NC(=O)CSc1nnc(Cc2ccccc2)o1 | 3.6% | 0.7% | -7.6 | -31.6%[57.5 µM] | 6.2%
O=C(NCCNC(=O)c1cc(-c2ccncc2)nc2ccccc12)c1ccco1 | / | / | -12.1 | / | /

Screening results (PubChem)
